# Experimental data reported in PubChem BioAssay AID504834 (National Center for Advancing Translational Sciences (NCATS), 2011).
# Screen size: about 320,000 compounds; about 22,000 (6.9%) were called active. Entries that show only a call come without a potency. Not shown: some 27% with an inconclusive outcome. The call rests on the fitted dose curve; in most records, active means well fitted inhibition curve with a large enough effect; inconclusive means small, poorly fitted or top-dose-only effect, or another doubt; inactive means no such curve, though single readings can be large or run the other way. The full list was thinned out, with actives kept by preference.
# Assay: Primary qHTS for delayed death inhibitors of the malarial parasite plastid, 96 hour incubation
# Conditions: P. falciparum luciferase reporter growth; series mostly up to 28.7 µM
# How it was run: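 Erythrocytes infected with luciferase-expressing P. falciparum were dispensed at 2% hematocrit and 0.05% parasitemia (final), then incubated with compounds 96 hours at 37 C in 5% CO2. Luminescence after detection reagent addition reported growth.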
# Potency means the concentration at half of the fitted maximal effect.
row,SMILES,Potency
1,CC1CC(C)CN(C(=O)C2CC(=O)N(c3ccc(F)cc3)C2)C1 (centres undefined),inactive
2,O=C(NCCN1CCOCC1)c1ccc(/C=C2\Sc3ccccc3N(Cc3ccc(F)cc3)C2=O)cc1,inactive
3,Cc1cccc(N2CCN(S(=O)(=O)c3ccc(-c4cc(C)no4)s3)CC2C)c1 (centres undefined),inactive
4,Cc1ccsc1/C=N/NC(=O)Cc1cc(=O)[nH][nH]1,inactive
5,CCOCCCNC(=O)C(NC(=O)c1ccc(=O)[nH]c1)c1ccc(C)cc1 (centres undefined),inactive
6,CCOC(=O)c1cccc(NC(=O)C2CCN(c3ncnc4c3nc3n4CCCCC3)CC2)c1,10.4 µM (active)
7,CCOC(=O)Cc1csc(NC(=O)CSc2nnc(-c3cccnc3)n2Cc2ccco2)n1,inactive
8,Cc1ccc(C2C3=C(Nc4[nH]n(-c5ccccc5)c(=O)c42)c2ccccc2C3=O)cc1 (centres undefined),11.7 µM (active)
9,CC(=O)N1CCC(C(=O)OCc2ccc(Cl)cc2)(c2ccccc2)CC1,inactive
10,O=C(c1ccc(Cl)cc1)c1ccc(OCC(O)CN2CCCCC2)cc1 (centres undefined),2.33 µM (active)
11,CCOC(=O)C1=C(COC(=O)[C@H](C)NS(=O)(=O)c2ccccc2F)NC(=O)NC1C (some centres undefined),inactive
12,Cn1c(=O)[nH]c(=O)c2c1nc(N(CCO)Cc1ccccc1)n2Cc1ccccc1Cl,inactive
13,O=C(O)C1CC(=O)N(Cc2cccnc2)C1 (centres undefined),inactive
14,O=C(COC(=O)/C=C/c1ccc2c(c1)OCO2)NC1CCS(=O)(=O)C1 (centres undefined),inactive
15,COc1ccc(CC(=O)Nc2cc(S(=O)(=O)N3CCCCC3)ccc2N2CCN(C)CC2)cc1,6.57 µM (active)
16,CSc1cccc(NC(=O)CN2C(=O)COc3ccc(S(=O)(=O)N4CCOCC4)cc32)c1,inactive
17,CCOC(=O)c1ccc(NC(=S)Nc2cc(C)cc(C)n2)cc1,inactive
18,CCN(CC)CCNC(=O)c1cc(S(C)(=O)=O)ccc1OC,inactive
19,CN1CCN(c2ccc(NC(=O)c3ccccc3)cc2)CC1,inactive
20,O=C(CSc1ccc(-c2ccco2)nn1)NCc1ccc2c(c1)OCO2,inactive
21,O=C1c2oc3ccc(Br)cc3c(=O)c2C(c2cccc(F)c2)N1CCO (centres undefined),inactive
22,C[n+]1ccc(C(=O)NCc2ccccc2)cc1,inactive
23,COc1cccc(-c2nn(C)c3sc(C(=O)N4CCN(c5ccccc5)CC4)cc23)c1,inactive

row,SMILES,Potency
1,O=S(=O)(c1ccc(Cl)cc1)c1nc(-c2ccccc2F)oc1NCCN1CCOCC1,inactive
2,O=C(NCCCNC(=O)c1ccccc1Cl)c1cnccn1,inactive
3,CCOc1ccc(C(=O)Nc2cc(Cl)ccc2-n2cncn2)cc1OC,inactive
4,CCOC(=O)c1cc(C(=O)Nc2ccc(S(=O)(=O)Nc3ccc(OC)cc3)cc2)nn1C,11.7 µM (active)
5,COc1ccc(CC(=O)N/N=C/c2cc([N+](=O)[O-])cc(Br)c2O)cc1,inactive
6,Cc1nc(C(=O)NCc2ccccc2)sc1C1(C)CC(c2cccnc2)=NO1 (centres undefined),inactive
7,COc1ccc(NC(=O)CNC(=O)Cn2ccc3ccccc3c2=O)c(OC)c1,inactive
8,O=C(Oc1ccc([N+](=O)[O-])cc1)c1ccc(Cl)c(S(=O)(=O)N2CCCCC2)c1,inactive
9,CCC(=O)NCc1cc(-c2nn(C)c(=O)c3ccccc23)ccc1OC,inactive
10,CCc1nccn1S(=O)(=O)c1cccc([N+](=O)[O-])c1,inactive
11,COc1ccc(C(=O)NCCCN2CCOCC2)cc1Br,inactive
12,O=C(COc1cccc2c1CCNC2=O)NC1CCCCC1,inactive
13,Nc1nonc1-n1nnc(C(=O)N/N=C\c2ccncc2)c1CN1CCCCC1,inactive
14,Cc1[nH]c2ccccc2c1C(=O)CSCC(=O)O,inactive
15,N#Cc1c(-c2ccc(F)cc2)nc(-c2ccccc2)[nH]c1=O,inactive
16,O=C(NCCc1ccccc1)c1ccc2c(c1)N(Cc1ccccc1)CCS2,inactive
17,COc1ccc(CNC(=O)c2cc(=O)c3c(C)cc(C)cc3o2)cc1,inactive
18,CN1CCN(S(=O)(=O)c2cccc(C(=O)N3CCc4ccccc43)c2)CC1,inactive
19,NS(=O)(=O)c1ccc(CNC(=O)c2cccc(S(=O)(=O)N3CCc4ccccc43)c2)cc1,inactive
20,CCCNC(=O)c1ccccc1NC(=O)CSCc1ccc(OC)cc1,inactive
21,Cc1ccc2nc(C)c3c(c2c1)N(c1ccccc1)CC3,6.57 µM (active)
22,O=C(CCNC(=O)c1ccccc1Cl)NCc1ccco1,inactive
23,O=C1c2ccccc2C(=O)N1c1cccc2ccccc12,inactive

row,SMILES,Potency
1,CCOC(=O)C1CCN(c2ncnc3c2oc2ccc(Br)cc23)CC1,13.1 µM (active)
2,COc1cccc(C(=O)CC(=O)C(=O)Nc2ccc([N+](=O)[O-])cc2C)c1,inactive
3,CCOC(=O)Cc1csc(NC(=O)CSc2ccc(Br)cc2)n1,2.62 µM (active)
4,Cc1ccccc1CSCCNC(=O)c1ccc(N(C)S(=O)(=O)c2ccccc2)cc1,inactive
5,O=C(Nc1nnc(C2CC2)s1)c1ccccn1,10.4 µM (active)
6,COc1ccc(NS(=O)(=O)c2ccc(N3CCOCC3)c(NC(=O)c3ccccc3Br)c2)cc1,9.28 µM (active)
7,O=C(CCN1C(=O)[C@H]2CC=CC[C@H]2C1=O)NCc1nc(-c2ccccc2)no1,inactive
8,Cc1ccc(OCc2nc3ccccc3n2C)cc1,inactive
9,CCOC(=O)CNC(=O)N1c2ccccc2Sc2ccccc21,inactive
10,CCc1nnc(NC(=O)Cc2cccs2)s1,inactive
11,CCOc1ccc(CN2CCN(CCCc3ccccc3)C(CCO)C2)cc1 (centres undefined),inactive
12,CC(C)(C)OC(=O)NCCCCCC(=O)N/N=C/c1coc2ccccc2c1=O,inactive
13,Cc1ccc(C)c(NC(=O)COC(=O)Cn2c(C)csc2=O)c1,inactive
14,Cc1cc([N+](=O)[O-])ccc1NCc1cccc([N+](=O)[O-])c1,10.4 µM (active)
15,O=S(=O)(Nc1ccccc1)c1ccc(NS(=O)(=O)c2cccs2)cc1,inactive
16,COc1ccc(C(=O)NCCn2nc(C)cc2C)cc1OC1CCN(C(C)=O)CC1,inactive
17,COc1ccc(NC(=O)CSc2nc3ccccc3c(=O)n2C)cc1,1.85 µM (active)
18,C/C(CC(=O)NCc1ccc(Cl)cc1)=N\NC(=O)COc1ccc(C)cc1Br,inactive
19,O=C(NCCc1nnc2ccc(SCC(=O)N3CCOCC3)nn12)c1ccccc1,inactive
20,O=C(CC1SC(N2CCCC2)=NC1=O)Nc1ccc(C(=O)NCCc2ccc(F)cc2)cc1 (centres undefined),10.4 µM (active)
21,COc1ccccc1N1CCC(N2CCN(CC(C)(C)C)C(CCO)C2)CC1 (centres undefined),0.465 µM (active)
22,COc1ccccc1N1CCN(S(=O)(=O)c2ccc(Cl)cc2)CC1,inactive
23,CC1(c2ccc(Cl)cc2)NC(=O)N(CC(=O)c2ccc3c(c2)OCO3)C1=O (centres undefined),inactive
